# High-throughput results (PubChem BioAssay)
# TGFb inhibitor: inhibitors of TGF-b signaling; HepG2 CAGA-GFP TGF-b/SMAD3 reporter, GFP fluorescence, 18 h; TGF-beta stimulated, 500 pg/mL final; Potency, µM (doses to about 46.1 µM), inactives show top-dose activity, negative = inhibition, actives largely listed as inhibitors; 1.2% of 410,000 active; AID 588855; also: % is scaled to controls: 0 for no effect and ±100 for the full control effect; nearly all actives have a fitted effect of over 65% in size
#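 HEPG2 CAGA-GFP, 1000 cells/well; 2 h settle, 37 C; cpd via pin tool; TGF-b 500 pg/mL final; 18 h, 37 C; GFP imaging ex488/em500-530; %Activity normalised to -TGF-b and +DMSO controls; CRC fit, curve class.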
# HT1080 IDH1KD tx: kills HT-1080 cells with IDH1 knockdown; HT-1080 IDH1 knockdown viability, ATP luminescence, 48 h; Potency, µM (doses to about 46.1 µM), for the others: at the top dose activity, negative = toxicity, actives largely listed as cytotoxic; 2% of 360,000 active; AID 686971;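 also: 0% = DMSO wells and -100% = cell-free medium wells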
#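 Assay cells: HT-1080 with IDH1 knockdown, 750 per well, RPMI/5% FBS. Exposure: 48 h at 37 °C following 2 h pre-incubation. Read: CellTiter-Glo luminescence; fitted concentration-response, curve class assigned.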
# ATXN viability: viability counter-screen for ATXN expression inhibitors; S2 cells (HEK-293 line with an ATXN2-luciferase reporter) viability, CellTiter-Fluor protease fluorescence, 24 h; Potency, µM (titrated, usually from 56.7 µM), most hits filed as cytotoxic; 0.49% of 400,000 active; AID 651635; also: nearly all actives have a fitted effect of over 40% in size
# HepG2 tox: kills HepG2 cells in TGF-b inhibitor counter-screen; HepG2 CAGA-GFP viability, ATP luminescence, 18 h; Potency, µM (series often up to 46.1 µM), inactives show at the top dose activity change, negative = cytotoxicity, hits mostly cytotoxic; 0.76% of 410,000 active; AID 588856
#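 CellTiter-Glo luminescence gave cytotoxicity after 18 hours at 37 degrees C. The cells were HepG2 CAGA-GFP in 1% FBS DMEM, stimulated with 500 pg/mL TGF-beta after compound addition. %Activity was normalised to no-cell wells (complete cell-killing) and DMSO (no toxicity), and curves were fitted and classified.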
# ATXN2 expr inh: reduces ATXN2 reporter expression in HEK-293 cells. Potency, µM (series often up to 57 µM), for the others: top-dose activity change, negative = inhibition, usual class: inhibitors. 0.72% of 360,000 active. HEK-293 ATXN2-luciferase reporter, luminescence, 24 h; also: % is scaled to controls: 0 for no effect and ±100 for the full control effect; nearly all actives have a fitted effect of over 55% in size
#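 qHTS (up to 57 uM final) was run with 24 h compound exposure of reporter cells at 37 °C. Each well was multiplexed: SteadyGlo luminescence measured ATXN2-luciferase expression after a fluorogenic Gly-Phe-AFC viability readout (25 uM final).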
# HT1080-NT tox: kills 2HG-producing HT-1080-NT fibrosarcoma cells; HT-1080-NT fibrosarcoma viability, CellTiter-Glo ATP luminescence, 48 h; AID 686970; Potency, µM (series often up to 46.1 µM), for the others: at the highest dose activity, negative = less viability, most hits filed as cytotoxic; 1.6% of 360,000 active;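 also: NT is the 2HG producing partner of a matched IDH1 knockdown line; 0% = DMSO-treated cells and -100% = media-only wells without cells; nearly all actives have a fitted effect of over 55% in size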
#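 Fibrosarcoma NT cells, 750 per well in 5% FBS RPMI, were exposed to compound for 48 hours. Viability: CellTiter-Glo luminescence.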
# * hit, by the source's call; i = inactive; ? = inconclusive; . = not tested or not shown; [ ] = remark or other dose. The list is not random: actives were taken first. Their share in the collection is about 3.9%. Calls follow the shape of the dose curve; as a rule, active = well fitted curve in the direction sought with a large enough effect; inconclusive = small, poorly fitted or top-dose-only effect, or another doubt; inactive = no such curve, though single readings can be large; an effect the other way counts as inactive or inconclusive. Potency is read from the fitted curve at half-maximal effect.
SMILES,TGFb inhibitor,HT1080 IDH1KD tx,ATXN viability,HepG2 tox,ATXN2 expr inh,HT1080-NT tox
C/C(=N\NC(=O)c1nnn(-c2nonc2N)c1-c1ccccc1)c1ccccc1O,-17%,1.8µM*,i,-15%,?,?
COC(=O)c1ccc2c(c1)C(C)(C)C(/C=C/c1ccc(O)cc1)=[N+]2C,4µM*,2.8µM*,7.9µM*,3.5µM*,3.2µM*,5µM*
COc1ccc(CCNC(=O)c2ccc3c(c2)ncn3-c2ccc(C(C)C)cc2)cc1OC,?,.,?,-38%,25µM*,.
CC(=O)c1ccc(Nc2cc(C)nc3ccccc23)cc1,1%,12µM*,?,-6%,-17%,?
Cc1ccc(C2NC(=O)c3ccccc3N2)s1 (stereo not given),-9%,15µM*,i,-2%,35%,?
CC(C)OC(=O)Nc1ccc2c(c1)N(C(=O)N1CCN(C)CC1)c1ccccc1CC2,-5%,23µM*,i,-85%,-15%,23µM*
CCN(CC)CCNC(=O)c1c(C)n(-c2ccccc2)c2cc(Br)c(OC)cc12,?,16µM*,?,20µM*,?,?
O=c1c2c(-c3ccccc3)csc2ncn1/N=C/c1cn(-c2ccccc2)nc1-c1cccs1,11%,.,.,0%,.,.
Cc1ccc(-n2cccc2C(=S)N=P(N(C)C)(N(C)C)N(C)C)cc1,?,8.2µM*,?,-62%,?,?
C(=C\c1nccc2c1[nH]c1ccccc12)/c1ccccc1,?,?,.,20µM*,.,?
O=C1C=C(Nc2ccc(O)cc2)C(=O)c2ccccc21,10µM*,21µM*,?,11µM*,-25%,26µM*
O=c1[nH]c(SCc2ccc(Cl)cc2)nc2ccccc12,-12%,1%,i,-10%,-5%,1%
O=C1OC2(c3ccccc31)c1cc(I)c(O)c(I)c1Oc1c2cc(I)c(O)c1I,.,.,35µM*,.,-7%,.
Cc1ccc(NC(=O)CSc2nc3ccccc3c3nc(CCc4c(C)n[nH]c4C)nn23)cc1F,-16%,7.9µM*,?,-47%,-28%,-28%
COc1ccc(C2NC(=O)NC3=C2CCc2ccccc23)cc1 (stereo not given),?,18µM*,i,-22%,-4%,15µM*
Cc1cn(C2CC3OCC(NC(=O)C(Cc4ccccc4)NC(=O)OC(C)(C)C)C3O2)c(=O)[nH]c1=O (stereo not given),-2%,.,.,3%,.,.
Cc1ccc(C)c2c1CCC(=Cc1ccccc1[N+](=O)[O-])C2=O,-14%,0%,i,-16%,.,2%
CCc1nc2ccc(C(=O)N(C)CCCN(C)C)cn2c1N(C)Cc1cc2ccccc2s1,-16%,16µM*,?,-45%,?,18µM*
O=C(CCN1CCN(C(c2ccccc2)c2ccccc2)CC1)N/N=C/c1ccc(O)cc1,-1%,4%,i,-17%,0%,-4%
COc1cc(SC)ccc1C(=O)N1CCN(c2ccccc2OC)CC1,-10%,8.2µM*,i,-16%,-28%,9.2µM*
O=C(N/N=C/c1cccc2ccccc12)c1ccncc1,25%,6%,i,10%,.,6%
CC(C)c1cnc2c(c1SCC(=O)Nc1ccc(C(N)=O)cc1)c(=O)n(C)c(=O)n2C,-15%,.,.,-14%,.,.
COc1cccc(NC(=S)N2CCN(C/C=C/c3ccccc3)CC2)c1,-21%,?,i,7%,-16%,13µM*
Cc1ccc(NCC(=O)N/N=C\c2ccc([N+](=O)[O-])o2)cc1,11µM*,1%[9.24 µM],i,13µM*,-25%,?
Cc1occc(=O)c1OC(=O)Nc1ccc(Cl)c(Cl)c1,10µM*,?,?,-66%,-5%,23µM*
SMILES,TGFb inhibitor,HT1080 IDH1KD tx,ATXN viability,HepG2 tox,ATXN2 expr inh,HT1080-NT tox
O=C1CC(c2cccc(O)c2)c2cc3c(cc2N1)OCO3 (stereo not given),-10%,.,i,0%,-7%,.
COc1ccc(COc2cc(-c3cccc(OC)c3)nc3ccc(NC(=O)C(C)C)cc23)cc1,-13%,2.9µM*,?,13%,8%,?
Cc1c(Cn2c(C)nc3c(C(=O)O)cc(N4CCOCC4)cc32)cccc1C(F)(F)F,.,.,.,.,-5%,.
CCCCCCCCCCCCCCCC[n+]1ccc(C(N)=O)cc1,?,-6%,?,-69%,?,-4%
CCOC(=O)c1[nH]c2c(c1Cc1ccccc1)C(=O)CC(c1ccc(C(C)(C)C)cc1)C2 (stereo not given),-25%,.,i,6%,-13%,.
CCOC(=O)c1sc(NC(=O)CCc2ccccc2)nc1C,31%,-6%,i,-26%,.,-17%
CS(=O)(=O)N(CC(=O)N/N=C/c1ccccc1C(=O)O)c1cccc(Cl)c1Cl,-2%,-9%,i,11%,5%,2%
Cc1nc(Nc2nc(-c3ccccc3)cc(=O)[nH]2)nc2ccccc12,?,18µM*,?,-38%,5%,?
O=C(Nc1cc(C(F)(F)F)cc(C(F)(F)F)c1)c1cc(Cl)ccc1O,.,.,.,.,0.86µM*,.
Cc1cccc(C2NC(=O)c3ccccc3N2)c1 (stereo not given),?,?,i,-1%,45%,?
CC(=O)Nc1ccc(S(=O)(=O)N2CCN(c3cc(C)nc4ccccc34)CC2)cc1,-9%,?,i,-36%,-4%,-22%
CO/N=C(\C(=O)N[C@@H]1C(=O)N2C(C(=O)O)=C(CSc3nc(=O)c(O)nn3C)CS[C@H]12)c1csc(N)n1,.,.,i,.,13%,.
Cc1ccc(NC(=S)NC(=O)c2ccc(F)cc2)cc1S(=O)(=O)Nc1cccc(Cl)c1,-29%,2.9µM*,?,-24%,?,6.5µM*
Cc1ccc(/C=N/NC(=O)c2nnn(-c3nonc3N)c2CNc2ccccc2)cc1,-2%,-2%,i,1%,2%,0%
Cc1ccc(Cl)cc1NC(=O)c1oc2ccc(S(=O)(=O)N(C)C3CCCCC3)cc2c1C,-10%,.,.,1%,.,.
CC(C)CC(=NNC(=O)c1ccncc1)c1cc(Cl)ccc1O,-1%,0.82µM*,?,7.1µM*,2.8µM*,?
CCOc1ccc(NC(=O)CN2CCN(CC(=O)Nc3ccccc3OCC)CC2)cc1,-22%,.,.,6%,.,.
Cc1cc(C)cc(C(=O)Nc2ccc(-c3nc4ncccc4o3)cc2)c1,0%,.,?,-42%,?,.
Cc1ccc2cccc(NC(=O)c3ccc(-c4cccc(Cl)c4Cl)o3)c2n1,4%,.,i,-10%,-1%,.
COc1ccc(Nc2c3c(nc4ccccc24)CCC3)c(OC)c1,?,16µM*,i,-32%,-33%,18µM*
Cc1ccc(-n2nc(C)c3c(C)cc(=O)n(CC(=O)N4CCCc5ccccc54)c32)cc1,10%,.,i,8%,1%,.
